Assay results: PubChem BioAssay (EPA / NIEHS)
Calls of active or inactive are those of the source. How the source made its calls: active means hit-call score of the fitted dose curve at least 0.9, where 1 is the maximum; inactive means score below 0.9.

What was measured:
[1] = read-out: Macrophage colony-stimulating factor (MCSF), CSF1 (gene 1435); assay: BSK_hDFCGF_MCSF: BioMAP Diversity Plus: hDFCGF Assay for Macrophage colony-stimulating factor (MCSF) Biomarker Activity (AID 2283060); settings: primary human foreskin fibroblasts; actives raise or lower the signal
Summary of the method: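 Human foreskin fibroblast primary cultures; M-CSF measured by ELISA 24 hours after chemical dosing. Bidirectional fitting relative to DMSO, with overt cytotoxicity tracked by parallel SRB total-protein staining (0.1% SRB, 10% TCA fixation, 560 nm).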

[2] = BSK_hDFCGF_SRB: Viability Assessment in the BioMAP Diversity Plus: hDFCGF Assay (AID 2283061); settings: primary human foreskin fibroblasts;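 further: cells exposed to compound for 24 h before the read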
Summary of the method: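 Human foreskin fibroblasts in 96-well plates were treated 24 h. Total protein was measured by 0.1% SRB staining after 10% TCA fixation, read at 560 nm. Data were fitted bidirectionally against DMSO.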

[3] = read-out: TIMP metallopeptidase inhibitor 1 (TIMP1), TIMP1 (gene 7076); assay: BSK_hDFCGF_TIMP1: BioMAP Diversity Plus: hDFCGF Assay for TIMP metallopeptidase inhibitor 1 (TIMP1) Biomarker Activity (AID 2283062); settings: primary human foreskin fibroblasts; actives raise or lower the signal
Summary of the method: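 Human foreskin fibroblast primary cultures dosed for 24 h; secreted/surface TIMP-1 quantified by ELISA. Bidirectional curve fitting against DMSO baseline; cytotoxicity tracked in parallel cultures by SRB total-protein staining.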

[4] = read-out: Matrix Metallopeptidase 1 (MMP1), MMP1 (gene 4312); assay: BSK_hDFCGF_MMP1: BioMAP Diversity Plus: hDFCGF Assay for Matrix Metallopeptidase 1 (MMP1) Biomarker Activity (AID 2283064); settings: primary human foreskin fibroblasts; actives raise or lower the signal
Summary of the method: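 ELISA read-out of MMP1 from human foreskin fibroblasts (primary skin cells), 24 h post-dose. Gain or loss of signal was fitted bidirectionally versus DMSO negative control; cytotoxicity was checked by SRB in parallel cultures.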

[5] = read-out: Vascular cell adhesion molecule 1 (VCAM1), VCAM1 (gene 7412); assay: BSK_hDFCGF_VCAM1: BioMAP Diversity Plus: hDFCGF Assay for Vascular cell adhesion molecule 1 (VCAM1) Biomarker Activity (AID 2283065); settings: primary human foreskin fibroblasts; actives raise or lower the signal;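 on AC50: VCAM-1 protein level quantified by ELISA after 24 h chemical exposure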
Summary of the method: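 Human foreskin fibroblast primary cells dosed with chemical, VCAM-1 measured by ELISA at 24 h. Bidirectional curve fitting relative to DMSO as negative control/baseline.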

[6] = read-out: Plasminogen activator inhibitor-1 (PAI1), SERPINE1 (gene 5054); assay: BSK_hDFCGF_PAI1: BioMAP Diversity Plus: hDFCGF Assay for Plasminogen activator inhibitor-1 (PAI1) Biomarker Activity (AID 2283066); settings: primary human foreskin fibroblasts; actives raise or lower the signal
Summary of the method: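 ELISA readout of PAI-1 from primary human skin fibroblast cultures, 24 h after compound addition. Gain or loss of signal was fitted bidirectionally against DMSO baseline.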

[7] = read-out: Intercellular Adhesion Molecule 1 (ICAM1), ICAM1 (gene 3383); assay: BSK_KF3CT_ICAM1: BioMAP Diversity Plus: KF3CT Assay for Intercellular Adhesion Molecule 1 (ICAM1) Biomarker Activity (AID 2283067); settings: primary human keratinocytes with fibroblasts; actives raise or lower the signal
Summary of the method: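 Human keratinocyte–foreskin fibroblast co-culture was treated for 24 h. Cell-surface ICAM-1 was quantified by ELISA, fitted bidirectionally relative to DMSO. Cytotoxicity was checked in parallel cultures by SRB total-protein staining.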

[8] = read-out: Interferon-gamma inducible Protein 10 (IP10), CXCL10 (gene 3627); assay: BSK_KF3CT_IP10: BioMAP Diversity Plus: KF3CT Assay for Interferon-gamma inducible Protein 10 (IP10) Biomarker Activity (AID 2283068); settings: primary human keratinocytes with fibroblasts; actives raise or lower the signal
Summary of the method: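 KF3CT co-culture (keratinocytes + foreskin fibroblasts), 24 h compound, IP-10 by ELISA; bidirectional fit vs DMSO baseline.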

[9] = BSK_KF3CT_SRB: Viability Assessment in the BioMAP Diversity Plus: KF3CT Assay (AID 2283069); settings: primary human keratinocytes with fibroblasts;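 further: total protein by sulforhodamine B staining as a cytotoxicity measure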
Summary of the method: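 SRB read-out at 560 nm (0.1% stain, TCA-fixed cells) gauges overt cytotoxicity in a human skin keratinocyte–fibroblast co-culture 24 h post-dosing. Signal change was fitted bidirectionally relative to DMSO control.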

[10] = read-out: Interleukin-1 alpha (IL1a), IL1A (gene 3552); assay: BSK_KF3CT_IL1a: BioMAP Diversity Plus: KF3CT Assay for Interleukin-1 alpha (IL1a) Biomarker Activity (AID 2283070); settings: primary human keratinocytes with fibroblasts; actives raise or lower the signal
Summary of the method: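 Primary skin co-culture (keratinocytes, foreskin fibroblasts), 24 h exposure; ELISA for IL-1a; bidirectional curve fit vs DMSO.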

[11] = read-out: TIMP metallopeptidase inhibitor 2 (TIMP2), TIMP2 (gene 7077); assay: BSK_KF3CT_TIMP2: BioMAP Diversity Plus: KF3CT Assay for TIMP metallopeptidase inhibitor 2 (TIMP2) Biomarker Activity (AID 2283071); settings: primary human keratinocytes with fibroblasts; actives raise or lower the signal
Summary of the method: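 ELISA readout of TIMP-2 in keratinocyte plus foreskin fibroblast co-cultures (human skin primary cells), 24 h post-dose. Gain or loss of signal fitted relative to DMSO.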

[12] = read-out: Transforming growth factor beta 1 (TGFb1), TGFB1 (gene 7040); assay: BSK_KF3CT_TGFb1: BioMAP Diversity Plus: KF3CT Assay for Transforming growth factor beta 1 (TGFb1) Biomarker Activity (AID 2283072); settings: primary human keratinocytes with fibroblasts; actives raise or lower the signal
Summary of the method: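 Read-out: ELISA for TGF-b1 in keratinocyte/foreskin fibroblast human skin co-culture, 24 h after dosing; bidirectional curve fit vs DMSO baseline; gain or loss of signal scored.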

[13] = read-out: C-C motif chemokine 2 (Homo sapiens) (UniProt P13500); assay: BSK_KF3CT_MCP1: BioMAP Diversity Plus: KF3CT Assay for Monocyte Chemoattractant Protein 1 (MCP1/CCL2) Biomarker Activity (AID 2283073); settings: primary human keratinocytes with fibroblasts; actives raise or lower the signal
Summary of the method: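 Human keratinocyte–foreskin fibroblast co-culture; MCP-1 measured by ELISA 24 h after dosing. Bidirectional fit vs DMSO; cytotoxicity tracked by SRB total protein in parallel cultures.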

[14] = read-out: Matrix Metallopeptidase 9 (MMP9), MMP9 (gene 4318); assay: BSK_KF3CT_MMP9: BioMAP Diversity Plus: KF3CT Assay for Matrix Metallopeptidase 9 (MMP9) Biomarker Activity (AID 2283074); settings: primary human keratinocytes with fibroblasts; actives raise or lower the signal;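 on AC50: MMP9 protein level quantified by ELISA in the co-culture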
Summary of the method: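 ELISA read-out of MMP-9 at 24 h post-dosing in a co-culture of human skin keratinocytes and foreskin fibroblasts. Gain or loss of signal was fitted in both directions against DMSO.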

[15] = read-out: urokinase plasminogen activator (uPA), PLAU (gene 5328); assay: BSK_KF3CT_uPA: BioMAP Diversity Plus: KF3CT Assay for urokinase plasminogen activator (uPA) Biomarker Activity (AID 2283075); settings: primary human keratinocytes with fibroblasts; actives raise or lower the signal
Summary of the method: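 Skin co-culture (keratinocytes + foreskin fibroblasts), human primary; 24 h post-dose; uPA by ELISA; gain/loss fit vs DMSO baseline.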

[16] = read-out: CD40, CD40 (gene 958); assay: BSK_LPS_CD40: BioMAP Diversity Plus: LPS Assay for CD40 Biomarker Activity (AID 2283076); settings: primary human HUVEC with PBMC; actives raise or lower the signal
Summary of the method: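 HUVEC plus PBMC co-culture stimulated with LPS; CD40 quantified by ELISA 24 h after compound dosing. Fitting was bidirectional relative to DMSO. SRB staining of parallel cultures flagged overt cytotoxicity.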

[17] = BSK_LPS_SRB: Viability Assessment in the BioMAP Diversity Plus: LPS Assay (AID 2283079); settings: primary human HUVEC with PBMC;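 further: total protein by sulforhodamine B absorbance as a cytotoxicity measure; measured one day after compound addition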
Summary of the method: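 Co-culture of human umbilical vein endothelial cells and PBMC, read 24 h after dosing. Total protein by 0.1% SRB staining after 10% TCA fixation, absorbance at 560 nm; bidirectional fit against DMSO.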

[18] = read-out: E-selectin (Homo sapiens) (UniProt P16581); assay: BSK_LPS_Eselectin: BioMAP Diversity Plus: LPS Assay for Eselectin Biomarker Activity (AID 2283077); settings: primary human HUVEC with PBMC; actives raise or lower the signal
Summary of the method: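 Human umbilical vein endothelial cells co-cultured with PBMC under LPS stimulation; cell-surface E-selectin measured by ELISA 24 h after dosing. Change in either direction versus DMSO, with SRB total-protein staining in parallel cultures for cytotoxicity.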

Measured: AC50

E-selectin (Homo sapiens), sequence (P16581 whole entry, looked up): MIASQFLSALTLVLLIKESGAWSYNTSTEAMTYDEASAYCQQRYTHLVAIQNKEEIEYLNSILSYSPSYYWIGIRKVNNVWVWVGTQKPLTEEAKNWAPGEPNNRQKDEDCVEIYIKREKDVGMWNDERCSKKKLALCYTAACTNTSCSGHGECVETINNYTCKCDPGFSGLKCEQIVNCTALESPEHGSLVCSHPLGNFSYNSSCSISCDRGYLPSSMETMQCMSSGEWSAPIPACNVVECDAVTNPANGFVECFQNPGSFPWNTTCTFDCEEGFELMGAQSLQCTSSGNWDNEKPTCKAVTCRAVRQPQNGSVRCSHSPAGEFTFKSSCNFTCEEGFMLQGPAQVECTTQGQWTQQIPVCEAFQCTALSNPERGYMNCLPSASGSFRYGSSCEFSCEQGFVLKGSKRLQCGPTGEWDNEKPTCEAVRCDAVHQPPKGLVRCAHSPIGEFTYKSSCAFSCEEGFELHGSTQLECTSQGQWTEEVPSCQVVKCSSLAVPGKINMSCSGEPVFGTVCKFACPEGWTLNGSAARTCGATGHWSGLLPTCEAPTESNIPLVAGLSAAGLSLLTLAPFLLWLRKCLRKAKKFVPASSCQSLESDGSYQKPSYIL

CCC(=O)OCC=Cc1ccccc1
not listed: [18]
inactive: all other assays above

CC(C)Cc1ccc(C(C)C(=O)O)cc1 (stereo unspecified)
not listed: [18]
inactive: all other assays above

O=C(c1ccc(OCCN2CCCCC2)cc1)c1c(-c2ccc(O)cc2)sc2cc(O)ccc12
active: [2] 24.4 µM | [3] 35.8 µM | [4] 31.7 µM | [5] 31.4 µM | [6] 15.6 µM | [7] 38 µM | [8] 21 µM | [9] 29.2 µM | [10] 21.8 µM | [11] 29.3 µM | [12] 19.8 µM | [13] 29.1 µM | [14] 17.9 µM | [15] 34.9 µM | [16] 16.6 µM | [18] 38.3 µM | [17] 26.7 µM

CC(=O)OCC=C(C)CCC=C(C)CCC=C(C)C
active: [1] 25.9 µM | [3] 26.3 µM | [6] 25.8 µM
not listed: [18]
inactive: all other assays above

CCn1cc(C(=O)O)c(=O)c2ccc(C)nc21
not listed: [12] | [18]
inactive: all other assays above

O=C1OC2(c3ccc(O)cc3Oc3cc(O)ccc32)c2ccccc21
not listed: [18]
inactive: all other assays above
